From PubChem
Sampled rows, rich in hits. Any-hit rate of the full collection: about 7.3%.
Tau ThT inhib: inhibitors of human tau fibril formation, thioflavin T binding | recombinant tau K18 P301L, heparin-induced fibrillization, ThT fluorescence | Potency, µM (doses to about 57.4 µM), without a hit: top-dose activity, negative = inhibition, usual class: inhibitors | P10636 | 270,000 tested, 2.1% active; further: nearly all actives have a fitted effect of over 55% in size
Target sequence (P10636 561-689 P618L limits assumed): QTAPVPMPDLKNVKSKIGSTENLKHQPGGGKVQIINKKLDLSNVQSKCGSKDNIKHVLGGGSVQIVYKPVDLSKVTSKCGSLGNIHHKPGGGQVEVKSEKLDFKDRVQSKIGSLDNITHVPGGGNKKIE
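K18 P301L tau (15 uM + 0.24 uM Alexa 594-tagged), heparin 20 uM, NaOAc pH 7, 6 h 37 C; ThT 30 uM, 1 h RT, ex 450/em 510 nm.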
RORgamma inh: ROR gamma (mouse) transcription inhibition. Drosophila S2 Gal4-RORgamma UAS-luciferase reporter, 20 h. 310,000 tested, 5.4% active. AID 2551. Potency, µM (top dose mostly 53.6 µM), for inactives: at the highest dose activity change, negative = inhibition, actives largely listed as inhibitors; further: nearly all actives have a fitted effect of over 60% in size
Target sequence (P51450 whole entry, looked up, the tested form may be a part): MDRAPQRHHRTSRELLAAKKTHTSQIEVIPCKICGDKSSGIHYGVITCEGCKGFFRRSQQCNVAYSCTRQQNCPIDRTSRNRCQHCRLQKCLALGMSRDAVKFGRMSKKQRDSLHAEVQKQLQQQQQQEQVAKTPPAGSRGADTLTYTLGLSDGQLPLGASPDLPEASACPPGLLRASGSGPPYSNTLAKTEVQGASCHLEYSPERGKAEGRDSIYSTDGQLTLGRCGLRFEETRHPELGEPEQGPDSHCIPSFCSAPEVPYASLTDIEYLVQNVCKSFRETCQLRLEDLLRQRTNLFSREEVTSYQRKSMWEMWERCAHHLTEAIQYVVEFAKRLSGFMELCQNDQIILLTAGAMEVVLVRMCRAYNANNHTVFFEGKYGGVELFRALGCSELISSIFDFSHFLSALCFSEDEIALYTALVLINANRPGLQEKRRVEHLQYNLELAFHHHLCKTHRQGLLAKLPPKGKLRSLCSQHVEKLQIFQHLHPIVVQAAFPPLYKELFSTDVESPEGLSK
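Read-out: Photinus luciferase luminescence; inhibitors lower reporter signal. Insect Schneider cells with Gal4-ROR gamma fusion under metallothionein promoter, UAS reporter; 700 uM final copper sulfate induction, 20 hr, ambient temperature.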
Tau fluor cs: counter-screen for tau fibril formation inhibitors; tau K18 P301L Alexa594 fluorescence, heparin fibrillization; Potency, µM (doses to about 57.7 µM), for inactives: at the top dose activity change, negative = decrease; 280,000 tested, 0.93% active; further: nearly all actives have a fitted effect of over 55% in size
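Human tau K18 P301L (15 uM unlabeled, 0.24 uM Alexa 594-labeled) in 100 mM sodium acetate pH 7 with 20 uM heparin, 6 hr at 37 C. ThT 30 uM added, 1 hr ambient; Alexa 594 FP and total fluorescence read at 555/632 nm.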
Tau fibril FP: tau fibrillization inhibition (FP); P10636; K18 P301L tau heparin fibrillization, Alexa594 FP, 6 h; Potency, µM (top dose mostly 57.7 µM), for the others: at the highest dose activity, negative = inhibition, actives largely listed as inhibitors; 280,000 tested, 0.39% active; AID 1468; further: nearly all actives have a fitted effect of over 55% in size
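Recombinant K18 P301L […], labeled with Alexa 594 at 0.24 uM over 15 uM unlabeled; heparin inducer 20 uM final; 37 C, 6 hr; FP endpoint.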
Gal4-VP16 FLuc: Gal4-VP16 reporter inhibition counter-screen | 310,000 tested, 3.5% active | Potency, µM (highest dose often 53.6 µM), for the others: at the highest dose activity, negative = inhibition, actives largely listed as inhibitors | AID 2546 | Drosophila S2 Gal4-VP16 UAS-luciferase, luminescence, 20 h;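 further: Gal4-VP16 expression switched on by copper sulfate through the metallothionein promoter; nearly all actives have a fitted effect of over 50% in size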
Starred values were filed as active, the others as inactive; ? = inconclusive; / = no result given; [ ] = remark or other dose. The call rests on the fitted dose curve; in most records, active means well fitted curve in the direction sought with a large enough effect; inconclusive means small, poorly fitted or top-dose-only effect, or another doubt; inactive means no such curve, though single readings can be large; an effect the other way counts as inactive or inconclusive. On the % scale 0 is the no-effect control and ±100 the full control effect; potency means the concentration at half of the fitted maximal effect.

SMILES	Tau ThT inhib	RORgamma inh	Tau fluor cs	Tau fibril FP	Gal4-VP16 FLuc
CCOc1ccc(Cl)cc1S(=O)(=O)N1CCC(C(=O)NCc2ccncc2)CC1	/	-4%	/	/	-2%
COc1ccc(N=Nc2nc(-c3ccccc3)c(-c3ccccc3)[nH]2)cc1	4µM*	2.2µM*	?	6%	2.8µM*
O=C(NCCN1CCOCC1)C1CCN(c2ncnc3c2sc2cccc(F)c23)CC1	-18%	2%	-8%	13%	14µM*
CCOC(=O)c1c(C)[nH]c(C)c1S(=O)(=O)N1CCCC(C(=O)NCc2cccc(C)c2)C1 (centres undefined)	3%	/	-9%	-5%	/
CC(=O)c1c(N2CCN(c3cccc(Cl)c3)CC2)nc(=S)n(-c2ccccc2)c1C	-18%	20µM*	-12%	-2%	?
COC(=O)COn1c(-n2nc(C)cc2C)nc2ccccc2c1=O	-9%	4µM*	-5%	-5%	8.9µM*
Cc1ccc(-c2ccc(/C=C/C(=O)c3ccccc3)o2)cc1	13µM*	18%	-15%	-7%	-27%
CCc1ccc(C(C)NC(=S)NC2CCCCC2)cc1 (centres undefined)	/	2.2µM*	/	/	3.2µM*
COc1cccc(NC(=S)NC(=O)c2cccnc2)c1	/	20µM*	/	/	-94%
O=C(O)C1=C(CSc2nnnn2CS(=O)(=O)O)CS[C@@H]2[C@H](NC(=O)[C@H](O)c3ccccc3)C(=O)N12	/	-12%	/	/	-6%
CCCCC(=O)Nc1ccc(C(=O)NNC(=S)NC(=O)c2cccs2)cc1	?	7.9µM*	-18%	11%	8.9µM*
O=C(Cc1noc2ccccc12)NNC(=S)Nc1ccc(Cl)cc1	-4%	11µM*	-8%	6%	-17%
CCCn1c(=O)c(C(=O)NNC(=O)c2ccccc2Cl)c(O)c2ccccc21	/	11µM*	/	/	?
COc1ccccc1C(=O)N1CCN(S(=O)(=O)c2ccccc2)CC1	7%	11µM*	0%	-1%	-1%
CC(=O)c1cccc(NS(=O)(=O)c2ccc3[nH]c4c(c3c2)CCCCCC4)c1	-7%	/	14µM*[quencher]	5%	/
Cc1ccc(C2(C)NC(=O)N(CC(=O)Nc3ccc(-c4nc5ccc(C)cc5s4)cc3)C2=O)cc1 (centres undefined)	13%	?	-29%	?	-24%
COc1ccc(CNc2oc(-c3cccc4ccccc34)nc2C#N)cc1	-17%	?	8.9µM*[quencher]	-7%	-4%
Cc1ccc(C(C(=O)NCC2CCCO2)N(C(=O)c2snc(C(N)=O)c2N)c2ccc(C)c(C)c2)o1 (centres undefined)	/	-1%	/	/	-9%
CC(=O)N/N=C(\C)c1cccc(C(F)(F)F)c1	-2%	-2%	1%	-3%	18%
S=C(NCc1ccco1)Nc1ccccc1Cl	-8%	10µM*	-14%	2%	16%
FC(F)(F)c1cccc(Oc2cc(C(F)(F)F)nc(-c3ccccn3)n2)c1	-13%	-9%	-4%	-6%	6%
O=C(c1ccc2c(=O)n(Cc3ccco3)c(=S)[nH]c2c1)N1CCN(c2ccccc2)CC1	3%	?	-4%	-8%	-4%
c1ccc(CSc2ccc(-c3ccccn3)nn2)cc1	-10%	7.9µM*	-15%	3%	1%
CCOC(=O)[C@H]1[C@H]2COc3cc(OC)ccc3[C@@H]2N2C(=O)N(c3ccc(Cl)cc3)C(=O)[C@@]12C	/	20%	/	/	5%
O=C(O)CCSc1nnc(-c2ccc3c(c2)OCO3)o1	-2%	2.8µM*	0%	7%	4µM*
SMILES	Tau ThT inhib	RORgamma inh	Tau fluor cs	Tau fibril FP	Gal4-VP16 FLuc
CCCCNC(=S)NNC(=O)c1csc(C)c1CC	-14%	2.8µM*	-18%	-7%	-27%
CC1=NN(C(=O)c2ccc(C)cc2)C(O)(C(F)(F)OC(F)(F)F)C1 (centres undefined)	-4%	6.3µM*	-1%	-3%	11µM*
Cc1ccc(C)n1-n1c(C)nc2sc(-c3ccccc3)cc2c1=O	?	-12%[0.365 µM]	-15%	-3%	/
CC/C=C\C/C=C\C/C=C\C/C=C\C=C\C(O)CCCC(=O)O (centres undefined)	3%	-38%	-4%	-10%	1%
S=c1[nH]nc(-c2cccnc2)n1-c1ccc2c(c1)OCCO2	-4%	?	-3%	-2%	25%
Cc1c(CN(C)C)c2c(n1C)C(=O)c1ccc(Br)cc1-2	?	-30%	-7%	7%	-4%
O=C(CSC(=S)N1CCCCC1)Nc1nc(-c2ccccc2)c(-c2ccccc2)o1	-10%	5.6µM*	-9%	1%	?
CCOc1ccccc1-c1ccc(C(=O)O)s1	-9%[126 µM]	13%[96.6 µM]	-6%[126 µM]	0%[126 µM]	-18%[96.6 µM]
O=c1c2ccccc2[nH]c(=S)n1CCN1CCCCC1	/	-16%	/	/	-5%
CCOC(=O)c1sc(NC(=S)NC(=O)C2CCCC2)cc1C	-3%	4.5µM*	-19%	?	3.2µM*
O=C(O)CCCC/C=C\C[C@@H](O)/C=C/C=C/C=C\[C@@H](O)CCCC(=O)O	-2%	17%	0%	1%	4%
NC(=O)CC(NC(=O)Cc1ccc(Br)cc1)c1ccc(NCCc2ccc(Cl)cc2)c([N+](=O)[O-])c1 (centres undefined)	?	-14%	?	?	-5%
CCCCNC(=S)N(C)/N=C/c1c(F)cccc1F	-9%	-42%	-15%	-1%	6%
O=C(NCc1ccco1)c1cccn2c(=O)c3cc4ccccc4cc3nc12	2.8µM*	?	-8%	0%	11µM*
CCN1C(=O)/C(=C2/Sc3ccccc3N2CC)S/C1=N\c1ncn[nH]1	?	11µM*	?	9%	5µM*
Cc1cc(C)cc(NC(=O)C(=O)NCC(c2cccnc2)N2CCN(c3ccccc3)CC2)c1 (centres undefined)	7%	/	-13%	-1%	/
CC(=O)Oc1c(Br)cc(N(C(C)=O)S(=O)(=O)c2ccccc2)c2ccccc12	/	4%[1.91 µM]	/	/	?
COc1ccc(OC)c(NC(=O)CCCOc2cc(=O)n(C)c3ccccc23)c1	-6%	/	-9%	-1%	/
Cc1ccc(C)c(CN2C(=O)N(c3cc(Cl)ccc3C)S(=O)(=O)c3ccccc32)c1	8%	/	-9%	-15%	/
N#Cc1nc(-c2cccc3ccccc23)oc1NCC1CCCO1 (centres undefined)	?	0%	16µM*[quencher]	?	-16%
CN(C)Cc1ccccc1-c1nc(N(C)Cc2ccco2)c2ccccc2n1	?	-18%	-8%	0%	0%
Cc1nn2c(NCc3ccccn3)c3c(nc2c1-c1ccccc1)CCC3	-18%	0.1µM*	-21%	2%	0.56µM*
O=C(CN(C(=O)CCC(=O)Nc1nccs1)c1cccc(F)c1)NCc1ccc(F)cc1	/	35µM*	/	/	-5%
CCOC(=O)C1=C(O)/C(=C\c2cccc(OC)c2)N=C1C	?	-10%	-8%	-6%	1%
O=S(=O)(c1ccc2[nH]c3c(c2c1)CCCCC3)N1CCN(c2cccc(Cl)c2)CC1	12%	/	?	3%	/
CCc1ccccc1NC(=O)C1CCCN(S(=O)(=O)c2ccc3c(c2)CC(C)N3C(C)=O)C1 (centres undefined)	/	-10%	/	/	6%
COc1ccc(-c2cc(C(=O)N3CCCC3)no2)cc1	/	4µM*	/	/	10µM*
Cn1c(=O)c2c(nc(NCc3ccc4c(c3)OCO4)n2Cc2ccc(F)cc2)n(C)c1=O	?	-37%	?	?	10µM*
CC(NC(=O)C1CCCN1C(=O)CN)C(=O)O (centres undefined)	/	-3%	/	/	-7%
